The results in this text go back to PubChem BioAssay (NCI).

The structures appear in SMILES notation. The panel holds about 79,000 compounds, 15% with a hit somewhere; the sample as a whole holds those more often. The source made the active and inactive calls. No stated cut-off is given here; in the data, active means growth inhibition above about 70%; inactive means the rest.

The nature of the first assay: NCI Yeast Anticancer Drug Screen. Data for the mec2-1 strain (AID 157). Particulars: S. cerevisiae mec2-1 strain, at 5.0 µM (retest, dose inferred, filed as 0.5), stronger effect = higher value. Summed up:
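Readout is yeast growth inhibition, normalised to vehicle-treated controls, in the mec2-1 strain exposed to compound.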
Consider `O=C(OC1C2CCC2C2CC21)c1ccc([N+](=O)[O-])cc1[N+](=O)[O-]` (stereo not drawn), for which the growth inhibition is 14% (inactive).
In the case of `N#CCc1nc2c(s1)C(=O)c1ccccc1C2=O`, the growth inhibition was 48% (inactive).
On to `CC1=C(C(=S)Nc2ccc(Cl)c(C(=O)OC(C)C)c2)SCCO1`, for which the growth inhibition is 19% (inactive).
`O=C1C(Cl)=C(c2ccc([N+](=O)[O-])cc2)C(=O)c2c(O)cccc21`: the growth inhibition was 100% (active).
With `CCOc1ccc2nc(C)cc(C)c2c1`, the growth inhibition was -23% (inactive).
Same read-out and setting: for `CN(C)CC(O)c1cc(-c2ccc(Cl)cc2)nc2c(Cl)cc(Cl)cc12` (stereo not drawn) the value was 12% (inactive); for `CCCC(=S)N1CCOCC1`, -1% (inactive).
Same read-out and setting: for `C/C(=C/CC1CCC2C3=CCC4CC(O)CCC4(C)C3CCC12C)C(C)C(C)C` (stereo not drawn) the value was -4% (inactive); for `NCC(O)CSc1ccc(Cl)c(Cl)c1` (stereo not drawn), -2% (inactive); for `CCCCCCCCC(=O)NCCCNCCCNC(=O)CCCCCCCC`, -18% (inactive).
Still for that read-out and setting: the result for `O=C1c2ccc(O)cc2C(=O)c2c1ccc(O)c2O` reads 26% (inactive); that for `Clc1nc(Cl)c(Cl)c(-c2ccccc2)n1`, 29% (inactive).
Turning to `Cc1ccc(-c2c(C#N)c(-c3ccc(Cl)cc3)c(C#N)c(=O)n2NS(=O)(=O)c2ccccc2)cc1`, the growth inhibition is 34% (inactive).
On the same count and under the same terms, for `CC(CCC(=O)O)(c1cc(Br)c(O)c(Br)c1)c1cc(Br)c(O)c(Br)c1` the value was -1% (inactive); for `N#CC(C(=O)CCCC(=O)Nc1ccc(Cl)cc1)c1ccccc1Cl` (stereo not drawn), -1% (inactive).
As to `Cc1ccc(S(=O)(=O)S/C(=N\c2ccccn2)Nc2ccccn2)cc1`, the growth inhibition is 72% (active).
Same read-out and setting: the result for `NC(=O)C1CCCN1C(=O)C1CCCN(Cc2cc(CN3CCCC(C(=O)N4CCCC4C(N)=O)C3)cc(CN3CCCC(C(=O)N4CCCC4C(N)=O)C3)c2)C1` (stereo not drawn) reads -5% (inactive).
For the compound `O=C(/C=C\c1cccc2ccccc12)c1ccccn1`, the growth inhibition was 4% (inactive).
Regarding `COC(=O)c1cccc2c1C(=O)c1ccccc1-2`, the growth inhibition was -37% (inactive).
As to `Cn1c(=S)c2[nH]c(SCCN3CCCCC3)nc2n(C)c1=O`, the growth inhibition was 28% (inactive).
As to `CN(C)CCCSc1c2ccccc2nc2cccc([N+](=O)[O-])c12`, the growth inhibition is 0% (inactive).
Same read-out and setting: for `CCCCCCCCN(CCCCCCCC)CC(O)c1cc(-c2ccc(Cl)cc2)nc2c(Cl)cccc12` (stereo not drawn) the value was -1% (inactive); for `CCCCCCCCCCCCS`, -1% (inactive); for `COC(=O)c1nc(=S)[nH]c(C(=O)OC)c1C(=O)c1ccc([N+](=O)[O-])cc1`, -8% (inactive).
Same read-out and setting: for `Cc1[nH]c2ccccc2c1C1=CC2(C)Nc3ccccc3C2C(C)(C)C1` (stereo not drawn) the value was 2% (inactive); for `CCCCCCCCN(CCCCCCCC)CC(O)c1cc(-c2ccc(OC)cc2)nc2cc(Cl)ccc12` (stereo not drawn), 8% (inactive); for `O=C(CC(C[N+](=O)[O-])c1ccc2c(c1)OCO2)c1ccccc1` (stereo not drawn), 9% (inactive).
Still for that read-out and setting: the result for `CN(C)CCN(C)CCC(=O)/C=C/c1ccccc1` reads 100% (active); that for `NC(N)=NC(N)=Nc1ccc(-c2ccccc2)cc1`, 1% (inactive).
With `O=[N+]([O-])c1ccccc1NCCO`, the growth inhibition is 3% (inactive).
As to `Cn1c2c(c3ccccc31)CCN(CCN1CCN(c3cccc(Cl)c3)CC1)C2=O`, the growth inhibition was 7% (inactive).
The same measure, in the same setting: the result for `CC(=O)Oc1c2c(c(C)c3ccccc13)C(=O)c1cccnc1C2=O` reads 6% (inactive).
As for `O=C(/C(=C/c1ccc2c(c1)OCO2)c1ccccc1)c1ccc(OCCN2CCCC2)cc1`, the growth inhibition was 3% (inactive).
Regarding `O=C1C(=O)c2cc(Cl)ccc2-c2ccc(Cl)cc21`, the growth inhibition is 30% (inactive).
For `C/C(=N/NC(=O)Nc1ccc(N=Nc2ccccc2)cc1)c1cccnc1`, the growth inhibition was -3% (inactive).
Still for that read-out and setting: the result for `CC(Cl)C(=O)Nc1cc2ccccc2oc1=O` (stereo not drawn) reads -3% (inactive); that for `CC(C)c1ccc2c(c1)CCC1C(C)(CN)CCCC21C` (stereo not drawn), 0% (inactive).
The same measure, in the same setting: the result for `CN(NC1OC(=O)c2ccccc21)c1ccc(C(F)(F)F)cc1[N+](=O)[O-]` (stereo not drawn) reads 33% (inactive); that for `CCCC(CC)c1c(O)c(O)c(C(CC)CCC)c(C(CC)CCC)c1C(CC)CCC` (stereo not drawn), -12% (inactive).

Still in this assay, the particulars now being: S. cerevisiae mec2-1 strain, at 50.0 µM (retest, dose inferred, filed as 5.0), stronger effect = higher value.
With `O=C(OC1C2CCC2C2CC21)c1ccc([N+](=O)[O-])cc1[N+](=O)[O-]` (stereo not drawn), the growth inhibition is 99% (active).
As to `N#CCc1nc2c(s1)C(=O)c1ccccc1C2=O`, the growth inhibition is 100% (active).
The same measure, in the same setting: the result for `CC1=C(C(=S)Nc2ccc(Cl)c(C(=O)OC(C)C)c2)SCCO1` reads 54% (inactive).
Still for that read-out and setting: for `O=C1C(Cl)=C(c2ccc([N+](=O)[O-])cc2)C(=O)c2c(O)cccc21` the value was 99% (active); for `CCOc1ccc2nc(C)cc(C)c2c1`, 31% (inactive).
On the same count and under the same terms, the result for `CN(C)CC(O)c1cc(-c2ccc(Cl)cc2)nc2c(Cl)cc(Cl)cc12` (stereo not drawn) reads 99% (active); that for `CCCC(=S)N1CCOCC1`, 1% (inactive).
In the case of `C/C(=C/CC1CCC2C3=CCC4CC(O)CCC4(C)C3CCC12C)C(C)C(C)C` (stereo not drawn), the growth inhibition is 86% (active).
Take `NCC(O)CSc1ccc(Cl)c(Cl)c1` (stereo not drawn): the growth inhibition is -4% (inactive).
`CCCCCCCCC(=O)NCCCNCCCNC(=O)CCCCCCCC`: the growth inhibition is -18% (inactive).
On to `O=C1c2ccc(O)cc2C(=O)c2c1ccc(O)c2O`, for which the growth inhibition was 95% (active).
The same measure, in the same setting: the result for `Clc1nc(Cl)c(Cl)c(-c2ccccc2)n1` reads 70% (active); that for `Cc1ccc(-c2c(C#N)c(-c3ccc(Cl)cc3)c(C#N)c(=O)n2NS(=O)(=O)c2ccccc2)cc1`, 59% (inactive); that for `CC(CCC(=O)O)(c1cc(Br)c(O)c(Br)c1)c1cc(Br)c(O)c(Br)c1`, 72% (active).
Same read-out and setting: for `N#CC(C(=O)CCCC(=O)Nc1ccc(Cl)cc1)c1ccccc1Cl` (stereo not drawn) the value was 6% (inactive).
In the case of `Cc1ccc(S(=O)(=O)S/C(=N\c2ccccn2)Nc2ccccn2)cc1`, the growth inhibition is 32% (inactive).
Take `NC(=O)C1CCCN1C(=O)C1CCCN(Cc2cc(CN3CCCC(C(=O)N4CCCC4C(N)=O)C3)cc(CN3CCCC(C(=O)N4CCCC4C(N)=O)C3)c2)C1` (stereo not drawn): the growth inhibition was -21% (inactive).
For `O=C(/C=C\c1cccc2ccccc12)c1ccccn1`, the growth inhibition was 97% (active).
The same measure, in the same setting: for `COC(=O)c1cccc2c1C(=O)c1ccccc1-2` the value was -14% (inactive).
On to `Cn1c(=S)c2[nH]c(SCCN3CCCCC3)nc2n(C)c1=O`, for which the growth inhibition was 46% (inactive).
As for `CN(C)CCCSc1c2ccccc2nc2cccc([N+](=O)[O-])c12`, the growth inhibition was -1% (inactive).
Still for that read-out and setting: for `CCCCCCCCN(CCCCCCCC)CC(O)c1cc(-c2ccc(Cl)cc2)nc2c(Cl)cccc12` (stereo not drawn) the value was 1% (inactive); for `CCCCCCCCCCCCS`, -1% (inactive); for `COC(=O)c1nc(=S)[nH]c(C(=O)OC)c1C(=O)c1ccc([N+](=O)[O-])cc1`, 64% (inactive).
Same read-out and setting: for `Cc1[nH]c2ccccc2c1C1=CC2(C)Nc3ccccc3C2C(C)(C)C1` (stereo not drawn) the value was -1% (inactive); for `CCCCCCCCN(CCCCCCCC)CC(O)c1cc(-c2ccc(OC)cc2)nc2cc(Cl)ccc12` (stereo not drawn), 86% (active).
In the case of `O=C(CC(C[N+](=O)[O-])c1ccc2c(c1)OCO2)c1ccccc1` (stereo not drawn), the growth inhibition was 17% (inactive).
As to `CN(C)CCN(C)CCC(=O)/C=C/c1ccccc1`, the growth inhibition was 99% (active).
As to `NC(N)=NC(N)=Nc1ccc(-c2ccccc2)cc1`, the growth inhibition was 96% (active).
On the same count and under the same terms, for `O=[N+]([O-])c1ccccc1NCCO` the value was 0% (inactive); for `Cn1c2c(c3ccccc31)CCN(CCN1CCN(c3cccc(Cl)c3)CC1)C2=O`, 7% (inactive).
Regarding `CC(=O)Oc1c2c(c(C)c3ccccc13)C(=O)c1cccnc1C2=O`, the growth inhibition was 5% (inactive).
As to `O=C(/C(=C/c1ccc2c(c1)OCO2)c1ccccc1)c1ccc(OCCN2CCCC2)cc1`, the growth inhibition is -8% (inactive).
Regarding `O=C1C(=O)c2cc(Cl)ccc2-c2ccc(Cl)cc21`, the growth inhibition is 95% (active).
Same read-out and setting: for `C/C(=N/NC(=O)Nc1ccc(N=Nc2ccccc2)cc1)c1cccnc1` the value was -11% (inactive); for `CC(Cl)C(=O)Nc1cc2ccccc2oc1=O` (stereo not drawn), 7% (inactive).
Still for that read-out and setting: for `CC(C)c1ccc2c(c1)CCC1C(C)(CN)CCCC21C` (stereo not drawn) the value was 100% (active); for `CN(NC1OC(=O)c2ccccc21)c1ccc(C(F)(F)F)cc1[N+](=O)[O-]` (stereo not drawn), 36% (inactive); for `CCCC(CC)c1c(O)c(O)c(C(CC)CCC)c(C(CC)CCC)c1C(CC)CCC` (stereo not drawn), 52% (inactive).
